# PubChem BioAssay
# Where “and” joins values, the source holds several entries; their conditions need not be identical. Equal values may be shown once. Calls of active or inactive are those of the source. Unless noted, how the calls were made is not given here.
# Experiments:
# [1] = system: Aerobactin synthetase IucA (Klebsiella pneumoniae); test: IucA aerobactin synthetase inhibitors, biochemical, Tocris library, absorbance (AID 1345561); conditions: purified IucA enzyme assay, absorbance (OD) read-out; stronger effect = lower value;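 tested at 8 µM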;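 further: 100% = enzyme without compound and 0% = no enzyme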
# [2] = sensitizers of A549 cells to miR-34 induction, primary screen, imaging, A549 dox-inducible miR-34, nuclei and caspase counts (AID 1347080;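 active means compounds whose cell count with miR-34 switched on is under 0.7 times the count with it off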); conditions: A549 miR-34 inducible, Hoechst nuclei count, 48 h
# [3] = viability rescue of complex I mutant cybrids, primary screen, cell-based, galactose medium, ATP luminescence (AID 1645843;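 active means z-score of at least 1.8 in each of two replicates, scored against plate mean and spread of sample wells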;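 further: positive z means more ATP and so rescue of galactose-driven cybrid death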); conditions: complex I mutant cybrid cells, 72 h, stronger effect = higher value
# [4] = LFS_MB_P medulloblastoma growth inhibition, cell-based, chromothripsis tumors, cisplatin or BGB combos (AID 1671449; in the data active means inhibition above about 80%;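 further: cells exposed for 96 hours; 0% = vehicle DMSO and 100% = killing by high DMSO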); conditions: LFS_MB_P medulloblastoma cells
# [5] = HDN33 neuroblastoma growth inhibition, cell-based, chromothripsis tumors, cisplatin or BGB combos (AID 1671450; in the data active means inhibition above about 80%;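 further: cells exposed to compound for four days; 0% = vehicle DMSO and 100% = cell killing by high DMSO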); conditions: HDN33 neuroblastoma cells, stronger effect = higher value
# [6] = ICB984 medulloblastoma cell growth inhibition, synergistic combos for chromothripsis tumors, cisplatin or BGB combos (AID 1671451); conditions: ICB984 medulloblastoma cells, drug combinations, stronger effect = higher value;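 further: cells exposed for 96 hours before readout; 0% = vehicle DMSO and 100% = killing by high DMSO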
# [7] = HTB85 osteosarcoma cell growth inhibition, synergistic combos for chromothripsis tumors, BGB or cisplatin IC20 combos (AID 1671453; in the data active means inhibition above about 80%;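 further: cells exposed for 96 hours before readout; 0% = vehicle DMSO and 100% = high DMSO killing control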); conditions: HTB85 osteosarcoma cells, drug combinations, stronger effect = higher value
# [8] = liver-stage malaria parasite growth inhibition, primary screen, cell-based, HepG2, luciferase luminescence, HepG2 viability (AID 624349; in the data active means parasite load remaining mostly below about 12%, no sharp cut-off; inactive means mostly above about 10%;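 further: 100% = mean of DMSO negative control wells on the same plate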); conditions: P. berghei liver stage in HepG2, luciferase luminescence, concentration not given here; parasite load remaining: stronger effect = lower value; viability: measured here: HepG2 viability without parasites
# [9] = stronger effect = lower value, cell number ratio, induced over uninduced
# [10] = measured here: relative caspase fold change +Dox/-Dox
# [11] = measured here: total cells with miR-34 induction, stronger effect = lower value
# [12] = measured here: total cells without miR-34 induction
# [13] = at 0.5 µM, stronger effect = higher value
# [14] = measured here: combination with BGB IC20, at 0.005 µM
# [15] = measured here: combination with BGB IC40, at 0.005 µM
# [16] = measured here: combination with BGB IC40, at 0.05 µM
# [17] = measured here: combination with cisplatin, at 0.5 µM, stronger effect = higher value
# [18] = measured here: combination with cisplatin, at 5 µM, stronger effect = higher value
# [19] = measured here: with BGB IC20 combination, at 0.5 µM
# [20] = measured here: with cisplatin IC20 combination, at 0.5 µM
# [21] = measured here: 5 uM single agent, at 5 µM
# [22] = measured here: with BGB IC20, at 0.5 µM
# [23] = measured here: with BGB IC20, at 5 µM
# [24] = measured here: with cisplatin IC20, at 0.5 µM
# [25] = measured here: with cisplatin IC20, at 5 µM
smiles,measurement,setting,value
COc1cc(C=O)c([N+](=O)[O-])cc1OC,remaining activity,[1],102% (inactive)
same,fold change,[2]; [9],0.928 (inactive)
same,fold change,[2]; [10],1.17
same,cell count,[2]; [11],8790
same,cell count,[2]; [12],9460
same,z-score,[3],-0.05 (inactive)
same,inhibition,[4]; [13],-16.6% (inactive)
same,inhibition,[4]; [14],9.48%
same,inhibition,[4]; [15],-5.33%
same,inhibition,[4]; [16],7.41%
same,inhibition,[4]; [17],-18.5%
same,inhibition,[4]; [18],3.4%
same,inhibition,"[5]; BGB combo, at 5 µM",-38.7%
same,inhibition,[5]; at 0.5 µM,-19.7% (inactive)
same,inhibition,"[5]; cisplatin combo, at 5 µM",-6.74%
same,inhibition,[5]; [19],-8.97%
same,inhibition,[5]; [20],-29.9%
same,inhibition,"[5]; single agent, at 5 µM",0.626%
same,inhibition,"[6]; BGB IC20 combo, at 0.005 µM",-9.07%
same,inhibition,"[6]; BGB IC40 combo, at 0.005 µM",-48.2%
same,inhibition,"[6]; BGB IC40 combo, at 0.05 µM",-39.8%
same,inhibition,[6]; at 0.5 µM,-35.2% (inactive)
same,inhibition,"[6]; cisplatin combo, at 0.05 µM",-45.3%
same,inhibition,"[6]; cisplatin combo, at 0.5 µM",-48.6%
same,inhibition,"[6]; cisplatin combo, at 5 µM",-19.2%
same,inhibition,[6]; [21],-4.36%
same,inhibition,[7]; at 0.5 µM,-19.8% (inactive)
same,inhibition,[7]; [22],-22.3%
same,inhibition,[7]; [23],-12.5%
same,inhibition,[7]; [24],-24.3%
same,inhibition,[7]; [25],-32.4%
same,inhibition,"[7]; single agent, at 5 µM",-9.78%
CCN(CC)CCCCN1c2ccccc2Oc2ccc(Cl)cc21,parasite load remaining,[8],45.6% (inactive)
same,viability,[8],112%
same,remaining activity,[1],88.2% (inactive)
same,fold change,[2]; [9],1.24 (inactive)
same,fold change,[2]; [10],0.706
same,cell count,[2]; [11],276
same,cell count,[2]; [12],224
same,z-score,[3],-0.7 (inactive)
COc1cc2c(cc1C(F)(F)F)N(C(=O)Nc1cc(F)cc(-c3cccnc3)c1)CC2,remaining activity,[1],97.1% (inactive)
same,fold change,[2]; [9],0.848 (inactive)
same,fold change,[2]; [10],0.948
same,cell count,[2]; [11],5790
same,cell count,[2]; [12],6820
same,z-score,[3],-0.61 (inactive)
FC(F)(F)c1cc(CO[C@H]2CCCN[C@H]2c2ccccc2)cc(C(F)(F)F)c1,remaining activity,[1],112% (inactive)
same,fold change,[2]; [9],1.01 (inactive)
same,fold change,[2]; [10],0.987
same,cell count,[2]; [11],2150
same,cell count,[2]; [12],2140
same,z-score,[3],-0.8 (inactive)
CC(C)[C@H](CO)Nc1nc(Nc2cc(N)cc(Cl)c2)c2ncn(C(C)C)c2n1,parasite load remaining,[8],38.5% (inactive)
same,viability,[8],101%
same,remaining activity,[1],103% (inactive)
same,fold change,[2]; [9],1.06 (inactive)
same,fold change,[2]; [10],1.14
same,cell count,[2]; [11],1230
same,cell count,[2]; [12],1160
same,z-score,[3],-0.555 (inactive)
C[C@@H](CN1CCC(n2c(=O)[nH]c3cc(Cl)ccc32)CC1)NC(=O)c1ccc2ccccc2c1,remaining activity,[1],106% (inactive)
same,fold change,[2]; [9],1.11 (inactive)
same,fold change,[2]; [10],0.89
same,cell count,[2]; [11],3940
same,cell count,[2]; [12],3560
same,z-score,[3],-1.04 (inactive)
Cc1c(CC(C)(C)C(=O)O)n(Cc2ccc(Cl)cc2)c2ccc(F)cc12,remaining activity,[1],112% (inactive)
same,fold change,[2]; [9],0.952 (inactive)
same,fold change,[2]; [10],0.72
same,cell count,[2]; [11],8220
same,cell count,[2]; [12],8630
same,z-score,[3],0.1 (inactive)
O=c1cc(N2CCOCC2)oc2c1ccc1ccccc12,parasite load remaining,[8],36.5% (inactive)
same,viability,[8],108%
same,remaining activity,[1],119% (inactive)
same,fold change,[2]; [9],1.08 (inactive)
same,fold change,[2]; [10],1.44
same,cell count,[2]; [11],6910
same,cell count,[2]; [12],6380
same,z-score,[3],1.36 (inactive)
same,inhibition,[4]; [13],-16% (inactive)
same,inhibition,[4]; [14],-21.9%
same,inhibition,[4]; [15],39.3%
same,inhibition,[4]; [16],-14.5%
same,inhibition,[4]; [17],-18.2%
same,inhibition,[4]; [18],6.61%
same,inhibition,"[5]; BGB combo, at 5 µM",-27.9%
same,inhibition,[5]; at 0.5 µM,5.72% (inactive)
same,inhibition,"[5]; cisplatin combo, at 5 µM",-6.14%
same,inhibition,[5]; [19],-2.44%
same,inhibition,[5]; [20],15.8%
same,inhibition,"[5]; single agent, at 5 µM",4.04%
same,inhibition,"[6]; BGB IC20 combo, at 0.005 µM",3.18%
same,inhibition,"[6]; BGB IC40 combo, at 0.005 µM",-0.874%
same,inhibition,"[6]; BGB IC40 combo, at 0.05 µM",-4.91%
same,inhibition,[6]; at 0.5 µM,-11.2% (inactive)
same,inhibition,"[6]; cisplatin combo, at 0.05 µM",-10.2%
same,inhibition,"[6]; cisplatin combo, at 0.5 µM",-14.9%
same,inhibition,"[6]; cisplatin combo, at 5 µM",-15.9%
same,inhibition,[6]; [21],0.403%
same,inhibition,[7]; at 0.5 µM,-0.76% (inactive)
same,inhibition,[7]; [22],5.35%
same,inhibition,[7]; [23],11.2%
same,inhibition,[7]; [24],-3.29%
same,inhibition,[7]; [25],1.5%
same,inhibition,"[7]; single agent, at 5 µM",5%
COc1ccc2[nH]c(I)c(CCNC(C)=O)c2c1,remaining activity,[1],98.4% (inactive)
same,fold change,[2]; [9],0.928 (inactive)
same,fold change,[2]; [10],0.922
same,cell count,[2]; [11],8770
same,cell count,[2]; [12],9460
same,z-score,[3],0.09 (inactive)
Nc1[nH]nc2nc3ccccc3nc12,parasite load remaining,[8],38.7% (inactive)
same,viability,[8],97.8%
same,remaining activity,[1],110% (inactive)
same,fold change,[2]; [9],0.889 (inactive)
same,fold change,[2]; [10],0.743
same,cell count,[2]; [11],7860
same,cell count,[2]; [12],8840
same,z-score,[3],-0.17 (inactive)
COc1cc2ncnc(Nc3ccc(Oc4ccccc4)cc3)c2cc1OC,parasite load remaining,[8],30.7% (inactive)
same,viability,[8],67.6%
same,remaining activity,[1],104% (inactive)
same,fold change,[2]; [9],0.963 (inactive)
same,fold change,[2]; [10],1.11
same,cell count,[2]; [11],8700
same,cell count,[2]; [12],9040
same,z-score,[3],0.48 (inactive)
C=CC(=O)c1ccc2ccccc2c1,remaining activity,[1],118% (inactive)
same,fold change,[2]; [9],0.911 (inactive)
same,fold change,[2]; [10],1.23
same,cell count,[2]; [11],8570
same,cell count,[2]; [12],9410
same,z-score,[3],-0.58 (inactive)
CCOC(=O)c1ncc2[nH]c3cccc(OC(C)C)c3c2c1C,remaining activity,[1],96.4% (inactive)
same,fold change,[2]; [9],0.924 (inactive)
same,fold change,[2]; [10],0.813
same,cell count,[2]; [11],5120
same,cell count,[2]; [12],5540
same,z-score,[3],-0.64 (inactive)
CC(O)(C(=O)Nc1ccc(S(=O)(=O)c2ccccc2)cc1)C(F)(F)F (stereo not drawn),remaining activity,[1],125% (inactive)
same,fold change,[2]; [9],0.907 (inactive) and 0.921 (inactive)
same,fold change,[2]; [10],1.29 and 0.986
same,cell count,[2]; [11],4820 and 7390
same,cell count,[2]; [12],5310 and 8020
same,z-score,[3],-0.32 (inactive)
Cc1c(C(=O)N(C)C2CCCCC2)sc2nc3ccc(N)cc3n12,remaining activity,[1],121% (inactive)
same,fold change,[2]; [9],0.956 (inactive)
same,fold change,[2]; [10],1.28
same,cell count,[2]; [11],7660
same,cell count,[2]; [12],8010
same,z-score,[3],-0.64 (inactive)
CCOC(=O)NC[C@H](Cc1ccc(OCCc2nc(-c3ccccc3)oc2C)cc1)N/C(C)=C\C(=O)c1ccc(C(F)(F)F)cc1,remaining activity,[1],105% (inactive)
same,fold change,[2]; [9],1.05 (inactive)
same,fold change,[2]; [10],1.05
same,cell count,[2]; [11],5130
same,cell count,[2]; [12],4910
same,z-score,[3],-0.305 (inactive)
